# Assay results published in the supplement of paper PMC12067093, “Discovery and optimisation of a covalent ligand for TRIM25 and its application to targeted protein ubiquitination” (Chemical Science, 2025).
# About 21,000 targets were measured; listed, in parts, are those with the largest changes and a random draw of the rest.
# Compound: Cc1cc(ccc1-c1ccccc1)C(=O)N1CCCN(CC1)C(=O)CCl [compound 10]
# Assay: probe-labelled cysteine peptide fold change vs DMSO (competition) (log2 fold change); higher = less target engagement (more negative = stronger competition)
# Conditions: THP-1, incubation time: 4 h
# 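Note: competitive profiling in live THP-1 cells: cysteine peptides tagged with an iodoacetamide desthiobiotin (IA-DTB) probe, intensity after compound treatment relative to DMSO-treated cells.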
# UniProt Q9BTE3, sequence (Q9BTE3 whole entry, looked up): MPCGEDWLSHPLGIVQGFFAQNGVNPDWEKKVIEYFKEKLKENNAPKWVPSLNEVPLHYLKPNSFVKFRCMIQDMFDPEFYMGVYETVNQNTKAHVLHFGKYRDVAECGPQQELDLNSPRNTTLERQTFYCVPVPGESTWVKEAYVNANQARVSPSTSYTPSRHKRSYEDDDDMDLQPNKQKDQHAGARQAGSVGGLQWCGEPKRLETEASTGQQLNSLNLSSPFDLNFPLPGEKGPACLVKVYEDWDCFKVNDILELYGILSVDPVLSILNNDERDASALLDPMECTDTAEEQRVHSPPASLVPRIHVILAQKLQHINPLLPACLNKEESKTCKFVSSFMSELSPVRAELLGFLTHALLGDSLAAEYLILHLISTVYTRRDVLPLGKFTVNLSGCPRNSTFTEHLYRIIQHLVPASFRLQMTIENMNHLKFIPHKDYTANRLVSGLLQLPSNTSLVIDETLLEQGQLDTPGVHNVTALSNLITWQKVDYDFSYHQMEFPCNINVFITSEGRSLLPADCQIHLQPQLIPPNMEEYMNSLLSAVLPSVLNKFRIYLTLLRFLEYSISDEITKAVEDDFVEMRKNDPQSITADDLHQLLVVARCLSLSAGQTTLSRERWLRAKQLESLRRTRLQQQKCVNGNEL
# UniProt P22033, sequence (P22033 whole entry, looked up): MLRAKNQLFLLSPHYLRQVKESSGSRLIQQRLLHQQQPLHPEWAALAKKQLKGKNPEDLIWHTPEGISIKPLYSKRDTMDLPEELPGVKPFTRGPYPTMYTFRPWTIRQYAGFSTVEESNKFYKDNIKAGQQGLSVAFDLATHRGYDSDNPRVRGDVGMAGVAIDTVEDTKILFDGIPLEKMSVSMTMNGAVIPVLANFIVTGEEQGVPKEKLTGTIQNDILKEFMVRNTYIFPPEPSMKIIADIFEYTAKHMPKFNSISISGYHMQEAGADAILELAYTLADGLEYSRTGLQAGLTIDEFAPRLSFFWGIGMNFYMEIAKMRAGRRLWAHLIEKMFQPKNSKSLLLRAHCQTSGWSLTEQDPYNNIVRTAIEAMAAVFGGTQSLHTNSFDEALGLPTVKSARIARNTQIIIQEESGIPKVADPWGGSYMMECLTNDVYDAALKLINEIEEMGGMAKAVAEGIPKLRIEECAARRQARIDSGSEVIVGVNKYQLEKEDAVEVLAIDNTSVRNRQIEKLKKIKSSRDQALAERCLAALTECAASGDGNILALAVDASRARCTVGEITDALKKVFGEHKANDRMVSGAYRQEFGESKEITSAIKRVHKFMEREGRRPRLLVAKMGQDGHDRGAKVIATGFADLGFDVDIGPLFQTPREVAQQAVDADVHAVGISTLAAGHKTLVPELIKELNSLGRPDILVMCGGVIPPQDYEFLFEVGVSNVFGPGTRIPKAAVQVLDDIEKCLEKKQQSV
# UniProt Q9Y333, sequence (Q9Y333 whole entry, looked up): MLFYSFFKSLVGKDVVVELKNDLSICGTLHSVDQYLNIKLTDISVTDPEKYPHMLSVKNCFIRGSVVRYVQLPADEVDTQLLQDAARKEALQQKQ
# UniProt Q9BVC4, sequence (Q9BVC4 whole entry, looked up): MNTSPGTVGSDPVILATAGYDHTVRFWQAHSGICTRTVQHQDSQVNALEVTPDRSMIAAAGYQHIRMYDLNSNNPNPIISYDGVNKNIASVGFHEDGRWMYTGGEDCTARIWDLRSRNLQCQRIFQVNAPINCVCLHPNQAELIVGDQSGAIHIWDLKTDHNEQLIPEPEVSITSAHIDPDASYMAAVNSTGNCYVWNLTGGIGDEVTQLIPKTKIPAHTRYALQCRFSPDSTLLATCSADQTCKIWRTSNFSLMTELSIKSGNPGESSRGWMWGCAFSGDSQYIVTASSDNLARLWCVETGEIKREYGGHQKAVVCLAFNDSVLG
# UniProt Q6UB35, sequence (Q6UB35 whole entry, looked up): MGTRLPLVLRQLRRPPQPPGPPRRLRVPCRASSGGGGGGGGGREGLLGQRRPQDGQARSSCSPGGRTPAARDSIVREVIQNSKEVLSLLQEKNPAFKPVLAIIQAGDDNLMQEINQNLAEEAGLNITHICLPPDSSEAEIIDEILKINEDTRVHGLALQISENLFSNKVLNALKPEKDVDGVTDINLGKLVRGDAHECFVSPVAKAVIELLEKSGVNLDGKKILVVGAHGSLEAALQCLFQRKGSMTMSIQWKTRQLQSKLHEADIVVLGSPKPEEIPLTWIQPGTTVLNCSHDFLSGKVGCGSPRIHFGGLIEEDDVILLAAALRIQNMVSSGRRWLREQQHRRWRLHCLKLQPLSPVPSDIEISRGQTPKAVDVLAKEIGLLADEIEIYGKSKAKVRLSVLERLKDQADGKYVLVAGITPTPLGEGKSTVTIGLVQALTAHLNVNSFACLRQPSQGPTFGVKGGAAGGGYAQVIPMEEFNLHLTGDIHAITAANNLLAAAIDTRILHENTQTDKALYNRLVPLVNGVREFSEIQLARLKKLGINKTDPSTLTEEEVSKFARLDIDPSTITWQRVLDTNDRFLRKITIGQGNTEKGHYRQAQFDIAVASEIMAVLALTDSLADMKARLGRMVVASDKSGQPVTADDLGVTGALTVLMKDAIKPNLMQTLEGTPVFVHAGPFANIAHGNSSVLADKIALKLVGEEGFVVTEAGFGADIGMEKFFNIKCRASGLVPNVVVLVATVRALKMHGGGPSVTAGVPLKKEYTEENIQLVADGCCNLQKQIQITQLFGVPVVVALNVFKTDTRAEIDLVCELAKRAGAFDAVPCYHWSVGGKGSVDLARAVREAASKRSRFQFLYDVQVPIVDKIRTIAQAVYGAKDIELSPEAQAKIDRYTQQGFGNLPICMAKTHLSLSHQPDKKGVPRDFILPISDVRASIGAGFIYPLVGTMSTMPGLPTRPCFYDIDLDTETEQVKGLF
# UniProt P17931, sequence (P17931 whole entry): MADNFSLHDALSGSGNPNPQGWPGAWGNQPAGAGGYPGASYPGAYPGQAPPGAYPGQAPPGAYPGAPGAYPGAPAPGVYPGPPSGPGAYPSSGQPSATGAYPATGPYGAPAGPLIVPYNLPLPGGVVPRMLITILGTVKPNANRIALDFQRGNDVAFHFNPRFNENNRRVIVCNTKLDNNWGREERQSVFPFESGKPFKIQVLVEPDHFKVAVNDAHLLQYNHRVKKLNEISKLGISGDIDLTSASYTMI
# UniProt Q96MC6, sequence (Q96MC6 whole entry): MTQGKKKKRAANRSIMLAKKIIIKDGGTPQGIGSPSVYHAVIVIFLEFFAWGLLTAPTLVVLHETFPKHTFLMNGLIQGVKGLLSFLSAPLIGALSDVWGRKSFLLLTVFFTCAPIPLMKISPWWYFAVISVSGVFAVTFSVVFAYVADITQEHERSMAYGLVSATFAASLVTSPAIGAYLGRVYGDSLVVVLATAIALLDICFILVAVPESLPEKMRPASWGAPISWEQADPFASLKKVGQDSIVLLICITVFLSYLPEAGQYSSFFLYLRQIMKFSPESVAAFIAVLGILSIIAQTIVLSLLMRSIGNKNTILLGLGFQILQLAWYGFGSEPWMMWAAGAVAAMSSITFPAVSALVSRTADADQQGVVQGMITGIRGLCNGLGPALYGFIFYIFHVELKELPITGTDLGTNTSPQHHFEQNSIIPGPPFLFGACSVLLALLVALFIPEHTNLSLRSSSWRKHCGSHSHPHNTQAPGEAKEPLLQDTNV
# UniProt Q9BTC8, sequence (Q9BTC8 whole entry, looked up): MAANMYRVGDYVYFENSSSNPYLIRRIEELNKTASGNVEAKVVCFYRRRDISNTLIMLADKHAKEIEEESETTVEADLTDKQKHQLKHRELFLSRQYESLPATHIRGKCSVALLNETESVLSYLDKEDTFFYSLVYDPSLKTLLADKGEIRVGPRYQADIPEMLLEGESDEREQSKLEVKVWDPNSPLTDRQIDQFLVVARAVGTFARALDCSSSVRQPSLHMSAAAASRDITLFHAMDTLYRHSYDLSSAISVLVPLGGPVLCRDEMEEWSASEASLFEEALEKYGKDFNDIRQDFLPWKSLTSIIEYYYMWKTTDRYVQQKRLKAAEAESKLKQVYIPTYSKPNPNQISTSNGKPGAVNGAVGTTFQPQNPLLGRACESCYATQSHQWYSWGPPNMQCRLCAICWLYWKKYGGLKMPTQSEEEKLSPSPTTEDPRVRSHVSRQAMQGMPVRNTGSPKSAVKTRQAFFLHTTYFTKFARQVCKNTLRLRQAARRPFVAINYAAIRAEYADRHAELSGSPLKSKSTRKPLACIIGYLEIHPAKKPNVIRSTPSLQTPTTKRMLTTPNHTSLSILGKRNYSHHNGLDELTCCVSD
# UniProt Q9Y3A3, sequence (Q9Y3A3 whole entry, looked up): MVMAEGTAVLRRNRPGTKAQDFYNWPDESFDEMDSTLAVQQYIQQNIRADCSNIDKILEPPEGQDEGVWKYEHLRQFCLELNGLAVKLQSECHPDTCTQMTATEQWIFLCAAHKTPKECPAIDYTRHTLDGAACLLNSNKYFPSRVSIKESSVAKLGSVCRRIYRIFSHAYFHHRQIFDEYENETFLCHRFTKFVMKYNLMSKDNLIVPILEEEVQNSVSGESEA
# UniProt P45983, sequence (P45983 whole entry, looked up): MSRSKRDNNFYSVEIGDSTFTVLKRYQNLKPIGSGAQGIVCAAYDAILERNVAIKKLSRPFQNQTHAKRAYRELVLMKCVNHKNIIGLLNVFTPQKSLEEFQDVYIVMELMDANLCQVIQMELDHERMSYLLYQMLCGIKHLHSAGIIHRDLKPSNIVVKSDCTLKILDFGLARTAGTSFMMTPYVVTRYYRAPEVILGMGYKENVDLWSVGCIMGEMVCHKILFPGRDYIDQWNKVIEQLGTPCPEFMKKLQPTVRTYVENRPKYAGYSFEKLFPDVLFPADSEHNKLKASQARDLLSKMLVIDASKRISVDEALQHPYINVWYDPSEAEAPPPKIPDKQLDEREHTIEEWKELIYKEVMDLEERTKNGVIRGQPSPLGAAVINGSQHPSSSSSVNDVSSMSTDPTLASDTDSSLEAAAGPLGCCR
Target,probe-labelled cysteine peptide fold change (10 µM),probe-labelled cysteine peptide fold change (50 µM)
MSTO1_Q9BUK6_347_LCSSPVSMVHLADMLSFCGK (UniProt Q9BUK6),0.0999,0.248
MCM5_P33992_355_AIACLLFGGSRK (UniProt P33992),-0.159,-0.759
MUT_P22033_560_CTVGEITDALK (UniProt P22033),0.0307,0.0797
MDN1_Q9NU22_3308_MDRLDNLTCHLLK (UniProt Q9NU22),-0.00667,-0.264
MBD2_Q9UBB5_111_GRPPSGGSGLGGDGGGCGGGGSGGGGAPR (UniProt Q9UBB5),-0.142,-1.1
MTA3_Q9BTC8_109_CSVALLNETESVLSYLDK (UniProt Q9BTC8),0.791,0.971
MYCBP2_O75592_4318_QVFKEEEEAIKVDLHEGCGR (UniProt O75592),-0.166,-0.439
MLST8_Q9BVC4_34_FWQAHSGICTR (UniProt Q9BVC4),-0.182,0.0338
MRPS18A_Q9NVS2_186_DNVCYSR (UniProt Q9NVS2),-0.0735,-0.099
LGALS3_P17931_173_VIVCNTK (UniProt P17931),0.0884,-0.00184
MTHFD1_P11586_236_GEWIKPGAIVIDCGINYVPDDKKPNGR (UniProt P11586),-0.116,-1.23
LIMS1_P48059_193_MGVPICGACR (UniProt P48059),-0.104,-0.269
MADD_Q8WXG6_1489_LINMTYCPK (UniProt Q8WXG6),-0.139,-1.56
MCCC2_Q9HCC0_267_AATGEEVSAEDLGGADLHCR (UniProt Q9HCC0),-0.421,-1.1
MRPL44_Q9H9J2_96_TAFVNSCYIK (UniProt Q9H9J2),-0.0364,-0.21
MCMBP_Q9BTE3_325_LQHINPLLPACLNK (UniProt Q9BTE3),-0.451,-1.87
LPP_Q93052_524_SLDGIPFTVDAGGLIHCIEDFHKK (UniProt Q93052),-0.0384,-0.452
MATR3_P43243_230_CRDDSFFGETSHNYHK (UniProt P43243),0.00308,-0.311
MOB4_Q9Y3A3_134_HTLDGAACLLNSNK (UniProt Q9Y3A3),-1.14,-3.77
MAK16_Q9BXY0_39_NEYSLTGLCNR (UniProt Q9BXY0),0.173,-0.348
LSM2_Q9Y333_26_DVVVELKNDLSICGTLHSVDQYLNIK (UniProt Q9Y333),0.0504,-0.543

Target,probe-labelled cysteine peptide fold change (10 µM),probe-labelled cysteine peptide fold change (50 µM)
MED13_Q9UHV7_681_NQCLSAIASDAEQEPK (UniProt Q9UHV7),0.327,0.0925
LIMK1_P53667_84_YGESCHGCSEQITK (UniProt P53667),0.0187,-0.262
MFSD14A_Q96MC6_465_HCGSHSHPHNTQAPGEAK (UniProt Q96MC6),-0.39,-1.11
MTHFD1L_Q6UB35_906_YTQQGFGNLPICMAK (UniProt Q6UB35),-0.063,-0.0614
MYCBP2_O75592_3392_MPCLYLQTLAR (UniProt O75592),-0.0844,-0.345
MTHFD1_P11586_236_GEWIKPGAIVIDCGINYVPDDK (UniProt P11586),0.183,0.298
MKI67_P46013_643_SQHDILQMICSK (UniProt P46013),-0.612,-2.28
MACF1_Q9UPN3_5309_DCDVQGLEHDMEEINAR (UniProt Q9UPN3),0.0885,0.126
MTMR3_Q13615_473_CPVFLQWLDCVHQLQR (UniProt Q13615),-0.0651,0.044
MRPS31_Q92665_356_HFMELVTCGLSK (UniProt Q92665),0.0457,-0.112
MDN1_Q9NU22_3195_ELLCQLLTSLHHFVGEGESK (UniProt Q9NU22),-0.696,-1.2
MTMR14_Q8NCE2_131_FVCPVILFK (UniProt Q8NCE2),-0.00849,-0.0865
MRPL42_Q9Y6G3_45_STYSPLPDDYNCNVELALTSDGR (UniProt Q9Y6G3),0.0794,-0.1
MGAT2_Q10469_386_KTCRPSTQSAQIESLLNNNK (UniProt Q10469),-0.194,-0.657
MCM6_Q14566_158_THPVHPELVSGTFLCLDCQTVIRDVEQQFK (UniProt Q14566),0.0358,-0.522
MAPK8_P45983_163_SDCTLK (UniProt P45983),-0.283,-1.24
LYST_Q99698_2223_SEDDSPGDESCPR (UniProt Q99698),-0.367,-1.41
MRC2_Q9UBG0_187_IYGSEEDLCALPYHEVYTIQGNSHGKPCTIPFK (UniProt Q9UBG0),-0.0343,-0.784
MSH6_P52701_687_SELALSALGGCVFYLK (UniProt P52701),0.05,0.296
LIMS3_P0CW19-2_136_YCEHDFQMLFAPCCHQCGEFIIGR<|>LIMS1_P48059_74_YCEHDFQMLFAPCCHQCGEFIIGR (UniProt P48059+P0CW19),0.212,0.138
MGAT2_Q10469_378_IFHAGDCGMHHK (UniProt Q10469),-0.125,-0.149
